Measurements reported in PubChem BioAssay (Tox21).
Inconclusive results are not listed. Activity calls are given as the source filed them. Unless noted, calls come from the whole dose curve; as a rule, active = well fitted curve in the direction sought with a large enough effect in the repeat runs; inconclusive = weak or mixed curves; inactive = no such curve, though single readings can be large; an effect the other way counts as inactive or inconclusive.

How the values were obtained:
[1] = qHTS assay for small molecule agonists of the p53 signaling pathway (AID 651631; calls by dose curve; note: nearly all actives have a fitted effect of over 15% in size)
Procedure, shortened: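 Fluorescence intensity from cleaved LiveBLAzer B/G substrate (2 h, room temperature) served as the signal. Beforehand, HCT-116 reporter cells bearing p53 response elements were treated 16 h at 37 °C with DMSO-dissolved compounds.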

[2] = qHTS assay for small molecules that induce genotoxicity in human embryonic kidney cells expressing luciferase-tagged ATAD5 (AID 651632); note: nearly all actives have a fitted effect of over 15% in size
Procedure, shortened: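 Luminescence read-out: after 16 hr compound exposure at 37C, ATAD5-luciferase HEK293T cells received Amplite, 30 min RT, then CCD imaging. A rise in signal marks genotoxic stress.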

[3] = qHTS assay for small molecule agonists of the p53 signaling pathway - cell viability (AID 651633; calls by dose curve;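 note: p53RE-bla HCT reporter cells with a stable beta-lactamase p53 reporter; nearly all actives have a fitted effect of over 30% in size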)
Procedure, shortened: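 Viability counter-read: CellTiter-Glo luminescence (30 min, room temperature) in the same p53RE-bla plates. These plates had been exposed to compounds for 16 h at 37 C.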

[4] = qHTS assay for small molecules that induce genotoxicity in human embryonic kidney cells expressing luciferase-tagged ATAD5 - cell viability (AID 651634; calls by dose curve; note: nearly all actives have a fitted effect of over 25% in size)
Procedure, shortened: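 HEK293T ATAD5-luc cells, 2,000/well; compound 15.5 hr, 37C/5% CO2; CellTiter-Fluor 30 min, 37C; fluorescence read.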

[5] = qHTS assay for small molecule disruptors of the mitochondrial membrane potential - cell viability (AID 720634; calls by dose curve;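 note: human HepG2 liver cancer cells; nearly all actives have a fitted effect of over 20% in size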)
Procedure, shortened: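 Luminescence from CellTiter-Glo (ATP content) gave viability in HepG2 cells, read in the same wells as the MMP dye assay after 1 hr compound exposure at 37 C.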

[6] = qHTS assay to test for compound auto fluorescence at 535 nm (green) in HepG2 cells (AID 720675)
[7] = qHTS assay to test for compound auto fluorescence at 460 nm (blue) in HEK293 cells (AID 720678)
Procedure, shortened: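 Auto fluorescence in the blue band was quantified as triamterene equivalency. HEK293 cells were seeded at 2,000/well, dosed after a 4-5 hr attachment, and kept overnight at 37C before the 405/460 nm reading.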

[8] = qHTS assay to test for compound auto fluorescence at 535 nm (green) in HEK293 cells (AID 720680)
[9] = qHTS assay to test for compound auto fluorescence at 460 nm (blue) in HEK293 cell free culture (AID 720681)
Procedure, shortened: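 Blue fluorescence (Ex 405/Em 460 nm, triamterene-equivalent) was read immediately after pin transfer of compound or DMSO into medium (DMEM, 10% FBS) without cells.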

[10] = qHTS assay to test for compound auto fluorescence at 535 nm (green) in HEK293 cell free culture (AID 720682)
Procedure, shortened: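 Intrinsic compound fluorescence is measured in culture medium containing 10% FBS, with excitation at 485 nm and detection at 535 nm, referenced to fluorescein.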

[11] = qHTS assay to test for compound auto fluorescence at 590 nm (red) in HEK293 cell free culture (AID 720683)
Procedure, shortened: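 Red-channel autofluorescence of compounds in culture medium (DMEM, 10% FBS), no cells, measured at 540/590 nm. Rose Bengal sodium is the reference fluorophore for equivalence.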

[12] = qHTS assay to test for compound auto fluorescence at 590 nm (red) in HepG2 cell free culture (AID 720684)
Procedure, shortened: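 Cell-free; medium MEM + 10% FBS; compound or DMSO added by pintool; read Ex 540/Em 590 nm; Rose Bengal sodium as red reference fluorophore.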

[13] = qHTS assay to test for compound auto fluorescence at 460 nm (blue) in HepG2 cell free culture (AID 720685)
Procedure, shortened: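 Cell-free plates of MEM plus 10% FBS received 23 nL compound or DMSO vehicle; blue-channel (405/460 nm) intensity scored against triamterene as reference fluorophore.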

[14] = qHTS assay to test for compound auto fluorescence at 535 nm (green) in HepG2 cell free culture (AID 720686)
[15] = qHTS assay to test for compound auto fluorescence at 460 nm (blue) in HepG2 cells (AID 720687)
Procedure, shortened: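 Blue-channel autofluorescence (Ex/Em 405/460 nm, triamterene-equivalent) was measured after 1 hr compound exposure at 37 C, 5% CO2. Cells were HepG2, plated overnight at 37 C in MEM plus 10% FBS.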

[16] = molecular target: Glucocorticoid receptor (Homo sapiens) (UniProt P04150); assay: qHTS assay to identify small molecule agonists of the glucocorticoid receptor (GR) signaling pathway (AID 720691; active = well fitted activation curve with a large enough effect in the signal ratio in the repeat runs, not every such curve was filed as active; the % refers to the signal ratio); details: GR-bla HeLa, beta-lactamase reporter ratio, 18 h; activation: at 62.4 µM (top of the series) unless noted
Sequence of Glucocorticoid receptor (Homo sapiens) (P04150 whole entry, looked up): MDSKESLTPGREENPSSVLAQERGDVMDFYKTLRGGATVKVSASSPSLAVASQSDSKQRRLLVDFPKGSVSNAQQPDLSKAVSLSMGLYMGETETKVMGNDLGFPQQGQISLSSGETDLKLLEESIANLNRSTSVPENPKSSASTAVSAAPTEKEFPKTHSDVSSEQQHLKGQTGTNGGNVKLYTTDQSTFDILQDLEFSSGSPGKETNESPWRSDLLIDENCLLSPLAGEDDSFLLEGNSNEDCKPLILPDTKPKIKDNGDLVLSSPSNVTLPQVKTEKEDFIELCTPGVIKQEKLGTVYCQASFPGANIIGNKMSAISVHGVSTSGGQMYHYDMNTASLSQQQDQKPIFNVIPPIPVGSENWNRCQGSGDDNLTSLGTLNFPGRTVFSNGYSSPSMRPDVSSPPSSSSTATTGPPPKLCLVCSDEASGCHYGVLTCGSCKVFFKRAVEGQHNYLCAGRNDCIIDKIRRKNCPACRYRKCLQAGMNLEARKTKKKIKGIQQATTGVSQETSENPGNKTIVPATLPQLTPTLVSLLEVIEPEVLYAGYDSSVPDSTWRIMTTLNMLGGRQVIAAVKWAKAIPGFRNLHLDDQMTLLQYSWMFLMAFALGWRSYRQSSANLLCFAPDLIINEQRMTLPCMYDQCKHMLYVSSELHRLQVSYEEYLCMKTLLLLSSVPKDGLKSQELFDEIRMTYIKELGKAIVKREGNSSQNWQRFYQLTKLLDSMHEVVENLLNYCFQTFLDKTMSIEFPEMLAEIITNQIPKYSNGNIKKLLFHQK
Procedure, shortened: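 HeLa GR-bla reporter line; cells pre-incubated 4 h, compound in DMSO 18 h at 37 C; LiveBLAzer B/G FRET substrate 2 h RT; fluorescence intensity read-out.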

[17] = molecular target: Glucocorticoid receptor (Homo sapiens) (UniProt P04150); assay: qHTS assay to identify small molecule antagonists of the glucocorticoid receptor (GR) signaling pathway (AID 720692; active = well fitted inhibition curve with a large enough effect in the signal ratio in the repeat runs, not every such curve was filed as active; the % refers to the signal ratio)
Procedure, shortened: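 Read-out: beta-lactamase FRET substrate fluorescence, 2 h at room temperature, in HeLa cells stably carrying a GRE-driven bla reporter. Compounds were co-incubated with 5 nM dexamethasone agonist (final) for 18 h at 37 C.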

[18] = qHTS assay to test for compound auto fluorescence at 590 nm (red) in HepG2 cells (AID 720674)
Procedure, shortened: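 1 hr compound incubation on HepG2 cells, 37 C, 5% CO2; plate read ex 540 nm / em 590 nm; intensities reported as Rose Bengal sodium equivalents.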

[19] = qHTS assay to test for compound auto fluorescence at 590 nm (red) in HEK293 cells (AID 720679)
Procedure, shortened: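 Autofluorescence equivalency to Rose Bengal sodium, 540/590nm, in HEK293 cells exposed overnight to 23 nL compound per well.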

Measured: Potency

NCC(=O)CCC(=O)O
inactive: [1] | [2] | [3] | [4] | [5] | [6] | [7] | [8] | [9] | [10] | [11] | [12] | [13] | [14] | [15] | [16] | [17]

O=[N+]([O-])c1cccc(S(=O)(=O)O)c1
inactive: [1] | [2] | [3] | [4] | [18] | [6] | [7] | [19] | [8] | [9] | [10] | [11] | [12] | [13] | [14] | [15] | [16] | [17]

CCOCC(O)COc1ccc(NC(=O)CC[S+](C)C)cc1 (centres undefined)
inactive: [1] | [2] | [3] | [4] | [5] | [6] | [19] | [8] | [9] | [10] | [11] | [12] | [13] | [14] | [15] | [16] | [17]

C=C1[C@H]2CC[C@@H]3[C@H]2C(C)(C)CCC[C@]13C
inactive: [1] | [2] | [3] | [4] | [5] | [18] | [6] | [7] | [19] | [8] | [9] | [10] | [11] | [12] | [13] | [14] | [15] | [16] | [17]

CCCCc1ncc(/C=C(\Cc2cccs2)C(=O)O)n1Cc1ccc(C(=O)O)cc1
inactive: [1] | [2] | [3] | [4] | [18] | [6] | [7] | [19] | [8] | [9] | [10] | [11] | [12] | [13] | [14] | [15] | [16] | [17]

O=P(O)(OCc1ccccc1)OCc1ccccc1
inactive: [1] | [2] | [3] | [4] | [5] | [18] | [6] | [7] | [19] | [9] | [10] | [12] | [13] | [14] | [15]
